From PubChem BioAssay AID1159580 (chemical genetic matrix, 2015)
Hit rate of the full screen: of about 5,500 compounds, about 2,000 (36%) were called active. Not shown: some 18% with an inconclusive outcome. No stated cut-off is given here; in the data, active means normalized growth mostly below about 0.91 (no sharp cut-off); inconclusive means no clear call, values can overlap the other calls; inactive means mostly above about 0.92. The list shows a part of the results.

Assay: chemical genetic growth profiling, strain panel (AID 1159580);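 further: tested at 20 µM; growth read once vehicle control cultures reached saturation at 30 °C; 1 = growth at the plate median or of vehicle wells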
Details: S. cerevisiae deletion strains, growth OD

Measured: normalized growth

COc1cc(S(C)=O)ccc1-c1nc2ncccc2[nH]1 (stereo not drawn)
inactive: locus YAL013W, strain DEP1, stronger effect = lower value 1.01 | locus YAL021C, strain ccr4, stronger effect = lower value 0.936 | locus YAL026C, strain drs2, stronger effect = lower value 0.994 | locus YAL030W, strain snc1, stronger effect = lower value 0.976 | locus YBL061C, strain skt5, stronger effect = lower value 0.984 | locus YBR009C, strain hhf1, stronger effect = lower value 0.956 | locus YBR021W, strain FUR4, stronger effect = lower value 0.994 | locus YBR023C, strain chs3, stronger effect = lower value 0.98 | locus YBR171W, strain sec66, stronger effect = lower value 0.977 | locus YBR229C, strain ROT2, stronger effect = lower value 1.01 | locus YBR231C, strain swc5, stronger effect = lower value 1.01 | locus YBR279W, strain paf1, stronger effect = lower value 0.981 | locus YCL011C, strain gbp2, stronger effect = lower value 0.969 | locus YCL016C, strain dcc1, stronger effect = lower value 0.959 | locus YCL029C, strain bik1, stronger effect = lower value 0.985 | locus YCL061C, strain MRC1, stronger effect = lower value 0.984 | locus YCL069W, strain vba3, stronger effect = lower value 0.967 | locus YCR088W, strain abp1, stronger effect = lower value 0.981 | locus YDL005C, strain med2, stronger effect = lower value 0.966 | locus YDL035C, strain GPR1, stronger effect = lower value 1 | locus YDL040C, strain nat1, stronger effect = lower value 0.969 | locus YDL074C, strain BRE1, stronger effect = lower value 1.04 | locus YDL101C, strain DUN1, stronger effect = lower value 0.994 | locus YDL134C, strain PPH21, stronger effect = lower value 1.01 | locus YDL185W, strain tfp1, stronger effect = lower value 0.98 | locus YDL192W, strain arf1, stronger effect = lower value 0.985 | locus YDR001C, strain nth1, stronger effect = lower value 0.963 | locus YDR069C, strain doa4, stronger effect = lower value 0.958 | locus YDR101C, strain arx1, stronger effect = lower value 0.999 | locus YDR137W, strain rgp1, stronger effect = lower value 0.973 | locus YDR150W, strain NUM1, stronger effect = lower value 0.979 | locus YDR159W, strain sac3, stronger effect = lower value 0.96 | locus YDR162C, strain NBP2, stronger effect = lower value 1 | locus YDR195W, strain ref2 0.935 | locus YDR297W, strain sur2, stronger effect = lower value 0.974 | locus YDR318W, strain mcm21, stronger effect = lower value 0.997 | locus YDR334W, strain swr1, stronger effect = lower value 0.97 | locus YDR335W, strain msn5, stronger effect = lower value 0.96 | locus YDR388W, stronger effect = lower value 0.996 | locus YDR392W, strain spt3, stronger effect = lower value 0.848 | locus YDR502C, strain sam2, stronger effect = lower value 0.984 | locus YEL003W, strain gim4, stronger effect = lower value 0.98 | locus YEL037C, strain rad23, stronger effect = lower value 0.975 | locus YEL061C, strain CIN8 (second series), stronger effect = lower value 0.972 | locus YEL061C, strain CIN8, stronger effect = lower value 1 | locus YER015W, strain faa2, stronger effect = lower value 0.982 | locus YER016W, strain bim1, stronger effect = lower value 0.978 | locus YER110C, stronger effect = lower value 0.992 | locus YER111C, strain swi4, stronger effect = lower value 0.972 | locus YER155C, strain BEM2 (second series), stronger effect = lower value 0.994 | locus YER155C, strain BEM2, stronger effect = lower value 0.978 | locus YER167W, strain BCK2, stronger effect = lower value 1.01 | locus YFR010W, strain ubp6, stronger effect = lower value 0.974 | locus YGL078C, strain dbp3, stronger effect = lower value 0.993 | locus YGL086W, strain mad1, stronger effect = lower value 0.995 | locus YGL167C, strain pmr1, stronger effect = lower value 0.941 | locus YGL173C, strain kem1, stronger effect = lower value 0.99 | locus YGL227W, strain vid30, stronger effect = lower value 0.982 | locus YGL240W, strain doc1, stronger effect = lower value 0.999 | locus YGL248W, strain PDE1, stronger effect = lower value 0.995 | locus YGL253W, strain hxk2, stronger effect = lower value 0.987 | locus YGR078C, strain PAC10, stronger effect = lower value 1.02 | locus YGR135W, strain pre9, stronger effect = lower value 0.983 | locus YGR229C, strain SMI1, stronger effect = lower value 1.02 | locus YGR252W, strain gcn5, stronger effect = lower value 1.01 | locus YHR013C, strain ard1, stronger effect = lower value 0.929 | locus YHR027C, strain rpn1, stronger effect = lower value 0.97 | locus YHR030C, strain SLT2, stronger effect = lower value 0.984 | locus YHR079C, strain IRE1 (second series), stronger effect = lower value 0.997 | locus YHR094C, strain hxt1, stronger effect = lower value 0.99 | locus YHR129C, strain ARP1, stronger effect = lower value 1 | locus YHR142W, strain chs7, stronger effect = lower value 0.943 | locus YHR200W, strain rpn10, stronger effect = lower value 0.991 | locus YIL066C, strain RNR3, stronger effect = lower value 0.995 | locus YIL073C, strain SPO22, stronger effect = lower value 0.943 | locus YIL125W, strain kgd1, stronger effect = lower value 0.999 | locus YIR030C, strain dcg1, stronger effect = lower value 0.988 | locus YJL092W, strain hpr5, stronger effect = lower value 0.98 | locus YJL095W, strain BCK1 (second series), stronger effect = lower value 0.972 | locus YJL095W, strain BCK1, stronger effect = lower value 1.03 | locus YJL115W, strain asf1, stronger effect = lower value 0.972 | locus YJL129C, strain trk1, stronger effect = lower value 0.966 | locus YJL134W, strain LCB3, stronger effect = lower value 1.01 | locus YJL154C, strain vps35, stronger effect = lower value 0.972 | locus YJL164C, strain tpk1, stronger effect = lower value 0.941 | locus YJL166W, strain qcr8, stronger effect = lower value 0.984 | locus YJL168C, strain set2, stronger effect = lower value 1 | locus YJL187C, strain SWE1 (second series), stronger effect = lower value 0.989
